Rows were chosen to be rich in hits. Some 4.9% of all compounds tested hit in one or more screens of this group.
HSP90 refold inh: blocks HSP90-mediated luciferase refolding in reticulocyte lysate; Rabbit reticulocyte lysate, luciferase refolding luminescence, 3 h; inhibition, % at 5.6 µM; 290,000 tested, 0.91% active; AID 1789;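 active = inhibition above the screen-wide mean plus 3 SD, computed separately per campaign, cut at about 16% in these data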;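 also: 0% = DMSO wells and 100% = 60 µM geldanamycin wells; inhibitors lower the luminescence because luciferase stays unfolded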
HSF-1 act: increases HSF-1 driven luciferase reporter signal | NIH3T3-HGL HSF-1 luciferase reporter, MG132, 8 h; 100% = twice DMSO control signal | activation, % at 9 µM | AID 504408 | 300,000 tested, 1.7% active;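 active = mean replicate activation of at least 50% with a set share of replicates each reaching 50%; inconclusive = only one of those two conditions met; inactive = mean below 50% and too few replicates reaching it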;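 also: 0% = median of the neutral control wells and 100% = twice that signal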
Platelet DG rel: modulates dense granule release in human platelets. human platelet-rich plasma, SFLLRN dense granule ATP release, luminescence. inhibition, %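 (compounds screened at 7.5 µM in platelet-rich plasma)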. 300,000 tested, 0.22% active. AID 1663;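 active = mean replicate score, as percent of positive control, at or above 50; inconclusive = mean below 50 but at least one replicate at or above 50; inactive = mean and every replicate below 50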
dFosB activator: mouse delta FosB homodimer activation; P13346; purified delta FosB, TAMRA-CDK5 oligo fluorescence polarization; percent of positive-control signal above neutral wells; activation, % at 25 µM; 340,000 tested, 0.99% active; AID 493131;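 active = mean activation above about 17%, with every replicate also reaching it, limit read from the data, passing the limit was not always enough; inconclusive = only one of the two conditions met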
HSF1 inh: HSF1 inhibition. NIH3T3-HGL HSE-luciferase, MG132-induced, luminescence 8 h; hits give low values. activity change, negative = inhibition, % at 7.5 µM (by protocol). 300,000 tested, 0.77% active. AID 2098;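 active = more than half of replicate wells show activity change below -50%, luminescence cut by over half; inconclusive = some wells, but at most half, below -50%; inactive = no replicate well below -50%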;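 also: luciferase reports HSF-1 transcriptional activity via heat shock element; 0% = median of DMSO wells and -100% = zero luminescence signal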
MPTP inh: permeability transition pore inhibition | 360,000 tested, 1.4% active | inhibition, % at 10 µM | isolated mouse mitochondria, Ca2+ swelling absorbance, 30 min;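 active = inhibition of 50% or more, scaled per plate between neutral and stimulator controls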;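 also: 0% = DMSO wells given calcium and 100% = 1 mM EGTA wells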
HSP90 inh confirm: HSP90 inhibition, confirmation assay | 2,300 tested, 64% active | inhibition, % at 5.9 µM | AID 1846 | rabbit reticulocyte lysate, luciferase refolding luminescence, 3 h | shares compounds with HSP90 refold inh; in the data active = inhibition above about 18%;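 also: 0% = vehicle wells and 100% = reference inhibitor wells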
luciferase ctr: counter-screen for HSP90 inhibitors: inhibitors of firefly luciferase; shares compounds with HSP90 refold inh; purified native firefly luciferase, luminescence; inhibition, % at 5.9 µM; 2,300 tested, 48% active;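 active = inhibition above the mean inhibition of all tested sample wells plus 3 SD, cut at about 10% in these data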;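 also: 0% = DMSO with luciferase and 100% = wells lacking luciferase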
Target sequence (P08659 whole entry, looked up): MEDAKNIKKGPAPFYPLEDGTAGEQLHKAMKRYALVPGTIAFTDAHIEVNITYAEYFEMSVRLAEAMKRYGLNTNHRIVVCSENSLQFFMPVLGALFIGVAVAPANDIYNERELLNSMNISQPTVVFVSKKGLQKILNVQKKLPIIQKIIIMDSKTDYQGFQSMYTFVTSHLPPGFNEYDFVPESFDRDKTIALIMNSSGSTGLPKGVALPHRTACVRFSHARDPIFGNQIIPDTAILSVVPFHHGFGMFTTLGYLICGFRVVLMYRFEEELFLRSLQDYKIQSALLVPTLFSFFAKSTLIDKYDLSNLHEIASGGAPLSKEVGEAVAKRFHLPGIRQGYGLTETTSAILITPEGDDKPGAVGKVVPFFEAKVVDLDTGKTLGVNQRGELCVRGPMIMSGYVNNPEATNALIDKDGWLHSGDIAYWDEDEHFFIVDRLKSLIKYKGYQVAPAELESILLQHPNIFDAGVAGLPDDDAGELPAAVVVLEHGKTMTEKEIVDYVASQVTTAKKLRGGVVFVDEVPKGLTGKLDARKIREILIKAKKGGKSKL
* hit, by the source's call; u = inconclusive; x = no result given.

SMILES | HSP90 refold inh | HSF-1 act | Platelet DG rel | dFosB activator | HSF1 inh | MPTP inh | HSP90 inh confirm | luciferase ctr
CCCCCC(=O)N1C[C@@H](O)[C@H](n2cc(-c3ccc(F)cc3)nn2)C[C@@H]1c1ccccc1 | x | x | x | x | x | -1 | x | x
CCCCNC(=O)C(NC(=O)c1cccnc1)C(=O)c1ccccc1 (configuration not stated) | x | x | x | x | x | 0 | x | x
COCCn1c(C)cc(C(=O)COC(=O)c2ccc[nH]c2=O)c1C | 31* | -26 | 25 | -4 | -25 | -1 | 45* | 54*
COC(=O)c1ccc(-c2ccc(/C=N/NC(=O)CC3(C)OCCCO3)o2)cc1 | 17* | -4 | -2 | -7 | -9 | 1 | 26* | 0
CCc1ccc(C(c2c(C)nn(-c3ccccc3)c2N)c2c(C)nn(-c3ccccc3)c2N)cc1 | 8 | 10 | 15 | -6 | 13 | 0 | x | x
Cc1cccc(N(C(=O)CNC(=O)c2cccs2)C(C(=O)NC2CCCC2)c2ccncc2)c1 (configuration not stated) | -1 | -4 | 8 | -1 | 5 | -2 | x | x
Nc1cccc2c1C(=O)N(C(=O)/C=C/c1ccc(F)cc1)C2=O | 28* | 61* | -2 | -12 | 44 | -2 | 12 | -13
COc1cc(/C=N/Nc2ccc(Cl)c(C(=O)O)c2)ccc1OC(=O)c1ccco1 | 32* | -3 | 1 | -2 | -4 | 0 | 71* | -18
O=C(O)/C=C/c1cnn(-c2ccccc2)c1 | 53* | 3 | -25 | -4 | -15 | -1 | 59* | 38*
CCOC(=O)C1(CCc2ccccc2)CCN(C(=O)CCn2cncn2)CC1 | -2 | 35 | 1 | -8 | 7 | 1 | x | x
COc1cccc(NC(=O)N2CCc3ccccc3C2)c1 | 21* | 7 | -2 | -6 | 12 | 1 | 3 | -15
CCOc1ccc(-c2cnc3ccccc3n2)cc1 | 42* | -58 | 9 | -3 | -58* | 1 | 86* | 80*
CC1CCN(c2ccc(-c3cccs3)nn2)CC1 | 81* | -72 | 43 | -7 | -67* | 0 | 90* | 84*
COC(=O)[C@]12CCCCC=C1N(Cc1ccc(Cl)cc1Cl)C(=O)[C@H](CC(=O)NCCc1ccccc1OC)C2 | x | x | x | x | x | -1 | x | x
CC(=O)c1nnn(-c2c(F)cccc2F)c1C | 4 | -29 | -2 | -5 | -5 | 2 | x | x
CCN(CC)C(=O)[C@H]1CC(CC(=O)NCCCOC)C(=O)N2CCc3c([nH]c4ccccc34)[C@]12C (some centres not stated) | x | x | x | 2 | x | 0 | x | x
O=C(Nc1nncs1)c1ccc(N2C(=O)C3C4C=CC(C4)C3C2=O)cc1 (configuration not stated) | -2 | 8 | -9 | -9 | -7 | -1 | x | x
Cc1ccc2c(COC(=O)c3ccc(NC(=O)CC#N)cc3)cc(=O)oc2c1C | 19* | 56* | 0 | -1 | 19 | -3 | 22* | -6
CCOc1ccc(OCc2ccc(C(=O)N3CCCCC3)o2)cc1 | 23* | -3 | -9 | -7 | 3 | 1 | 13 | -26
Brc1ccc(N=Nc2ccc3ccccc3n2)cc1 | 61* | x | 69* | -2 | -1 | 1 | 95* | 86*
COc1ccc(OC)c(NC(=O)COC(=O)C2CCCCC2)c1 | x | x | x | -2 | x | -1 | x | x
CC(=O)NC(c1ccc([N+](=O)[O-])cc1)c1c(O)ccc2ccccc12 (configuration not stated) | 1 | 4 | 2 | -6 | 4 | 12 | x | x
O=C(NCCCN1CCOCC1)c1cc(-c2ccc(Cl)c(Cl)c2)on1 | -1 | -1 | -4 | -9 | 0 | 1 | x | x
COc1ccc(-c2cc3nc4n(c(=O)c3s2)CCC4)cc1 | 30* | 14 | 23 | -26 | -5 | 0 | 80* | 68*
Cc1ccoc1C(=O)Nc1ccc2ccccc2c1 | 24* | 32 | 29 | -8 | 11 | -1 | 56* | 47*
SMILES | HSP90 refold inh | HSF-1 act | Platelet DG rel | dFosB activator | HSF1 inh | MPTP inh | HSP90 inh confirm | luciferase ctr
COc1cc(O)oc1C=Nc1ccc(C(F)(F)F)cc1 | 0 | 23 | -9 | 5 | 6 | 2 | x | x
O=C(Nc1nnc(CSCc2ccccc2F)s1)c1cccc([N+](=O)[O-])c1 | -2 | u | -1 | -8 | 7 | 23 | x | x
O=C(Nc1ccccc1)Nc1ccc(C(=O)N2CCCC2)cc1 | 22* | 44 | 58* | -3 | 13 | 3 | 43* | 20*
Cc1ccc(-c2nc(-c3nccc4ccccc34)oc2-c2ccccc2)cc1 | 23* | 54* | 3 | -12 | 28 | 0 | 41* | 46*
CCOC(=O)c1cccc(NC(=O)CCS(=O)(=O)c2cccs2)c1 | 1 | 34 | -14 | 0 | 15 | -1 | x | x
CN(C)c1ccc(NC(=O)COC(=O)c2ccc3c(c2)OCO3)cc1 | x | x | x | -1 | x | -1 | x | x
CCCn1c(SCC(=O)N2CCc3ccccc32)n[nH]c1=O | x | x | x | -4 | x | 0 | x | x
COc1ccccc1NC(=O)C(=O)c1cn(CC(=O)N2CCOCC2)c2ccccc12 | 21* | 16 | 10 | -4 | 11 | 1 | -1 | -23
O=C(NCc1cccnc1)OC1CC2CC1[C@H]1CCCCN1C2=O (some centres not stated) | x | x | x | x | x | -1 | x | x
O=C(CSc1nc2ccccc2o1)Nc1nc2ccccc2s1 | 2 | 24 | -3 | 5 | 3 | 10 | x | x
O=C(Nc1cc2ccccc2oc1=O)c1ccccc1 | 25* | -6 | 24 | -5 | -20 | -1 | 86* | 74*
N#Cc1cc2ccc(N3CCOCC3)cc2cc1C#N | 18* | x | 1 | -2 | x | 1 | -1 | -11
Cn1nccc1C(=O)Oc1ccc(/C=N/NC(=O)c2ccccc2O)cc1 | -6 | 16 | -4 | -1 | 6 | 1 | x | x
Cc1cnc(C(=O)Nc2ccc3c(c2)CCC3)cn1 | 17* | u | 3 | -5 | 27 | 1 | 27* | 18*
CN1CCc2nc(SCc3ccc(Cl)cc3)c(C#N)c(-c3cccs3)c2C1 | 3 | 190* | 1 | x | 156 | x | x | x
C/C(=N\NC(=O)c1ccccc1O)c1cccs1 | 23* | 30 | -5 | -3 | 5 | -3 | 40* | 44*
CC1CCN(C(=O)c2cc3c(ccc4ccccc43)o2)CC1 | 25* | -7 | 26 | -6 | -7 | 0 | 49* | 34*
CCc1nnc(NC(=O)C2CCCN2S(=O)(=O)c2ccc(C)cc2)s1 (configuration not stated) | 1 | -25 | -2 | -7 | -6 | 1 | x | x
CC(C)NC(=O)N(C)C[C@H]1Oc2ccc(NC(=O)Nc3ccccc3)cc2C(=O)N([C@@H](C)CO)C[C@@H]1C | x | x | x | 1 | x | 0 | x | x
Cn1c(=N)n(CC(=O)c2ccc(Cl)c(Cl)c2)c2ccccc21 | 41* | -68 | 9 | 2 | -63* | -2 | 47* | 50*

Bioassay records from PubChem BioAssay.
